Sampled rows, rich in hits. Any-hit rate of the full collection: about 0.91%.
BLM inh = inhibitors of human Bloom syndrome helicase BLM; Potency, µM (top dose mostly 56.1 µM), without a hit: at the highest dose activity change, negative = inhibition, usual class: inhibitors; hit rate 0.2% among 350,000; recombinant BLM DNA unwinding, fluorescence dequenching; AID 2528;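 also: plate controls were vehicle for no effect and no enzyme for full effect; nearly all actives have a fitted effect of over 35% in size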
RECQ1 helicase = inhibitors of human RECQ1 DNA helicase; Potency, µM (doses to about 57.3 µM), without a hit: at the top dose activity, negative = inhibition, actives largely listed as inhibitors; hit rate 0.54% among 240,000; P46063; RECQ1 DNA unwinding, red fluorescence kinetic read;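 also: plate controls were vehicle for no effect and no enzyme for full effect; nearly all actives have a fitted effect of over 30% in size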
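50 nM RECQ1T1 preincubated 15 min with compound in Tris pH 8.0 buffer with MgCl2, DTT, Tween-20 and 2.5 ug/ml poly(dI-dC); started with 200 nM TAMRA/BHQ-2 forked duplex and 2 mM ATP. Unwinding read as fluorescence (525/598 nm), two reads 2 h apart.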
TR SRC2 fluor cs = counter-screen for TRb-SRC2 inhibitors: fluorescence interference; Potency, µM (titrated, usually from 106 µM), without a hit: top-dose fluorescence change, negative = quenching; hit rate 0.29% among 280,000; TRb/SRC2 Texas Red total fluorescence interference; active = well fitted curve in either direction with a large enough effect; inconclusive = small, poorly fitted or top-dose-only effect
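Flags fluorescent or light-absorbing compounds by total fluorescence, S + 2P, at 555 nm excitation and 632 nm emission. Mixture: 20 nM Texas Red SRC2 peptide, 0.6 uM human TRb LBD, 1 uM T3, 5% DMSO; compound exposure 5 h at ambient temperature.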
APEX1 inh = inhibitors of human APE1 endonuclease; hit rate 0.35% among 350,000; AID 2517; Potency, µM (top dose mostly 65.8 µM), without a hit: top-dose activity change, negative = inhibition, usual class: inhibitors; recombinant APE1, TAMRA/BHQ-2 abasic DNA cleavage fluorescence;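 also: plate controls were vehicle for no effect and reference inhibitor for full effect; nearly all actives have a fitted effect of over 55% in size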
Target sequence (P27695 whole entry, looked up): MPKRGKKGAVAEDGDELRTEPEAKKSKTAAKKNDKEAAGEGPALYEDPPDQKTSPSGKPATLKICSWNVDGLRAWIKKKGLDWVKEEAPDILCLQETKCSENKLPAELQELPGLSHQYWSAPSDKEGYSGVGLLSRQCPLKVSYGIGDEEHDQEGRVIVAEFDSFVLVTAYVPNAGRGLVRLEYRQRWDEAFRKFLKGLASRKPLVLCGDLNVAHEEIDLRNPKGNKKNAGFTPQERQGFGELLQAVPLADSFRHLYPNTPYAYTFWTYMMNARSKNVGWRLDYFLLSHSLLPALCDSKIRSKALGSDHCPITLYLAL
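APE1 at 0.75 nM final was preincubated with compound 15 min at room temperature, then 50 nM double-stranded THF abasic-site substrate (5'-TAMRA/3'-BHQ-2) was added. Fluorescence (ex 525/em 598 nm) was read kinetically; third-minus-first read gave activity.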
TRb SRC2 PPI = TRbeta-SRC2 interaction inhibition; hit rate 0.065% among 280,000; TRbeta-SRC2 peptide binding, fluorescence polarization; receptor liganded with 1 µM T3; P10828; Potency, µM (series often up to 106 µM), without a hit: at the top dose activity change, negative = inhibition, most hits filed as inhibitors;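 also: plate controls were bound peptide for no effect and peptide without receptor for full effect; nearly all actives have a fitted effect of over 50% in size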
Target sequence (P10828 whole entry, looked up): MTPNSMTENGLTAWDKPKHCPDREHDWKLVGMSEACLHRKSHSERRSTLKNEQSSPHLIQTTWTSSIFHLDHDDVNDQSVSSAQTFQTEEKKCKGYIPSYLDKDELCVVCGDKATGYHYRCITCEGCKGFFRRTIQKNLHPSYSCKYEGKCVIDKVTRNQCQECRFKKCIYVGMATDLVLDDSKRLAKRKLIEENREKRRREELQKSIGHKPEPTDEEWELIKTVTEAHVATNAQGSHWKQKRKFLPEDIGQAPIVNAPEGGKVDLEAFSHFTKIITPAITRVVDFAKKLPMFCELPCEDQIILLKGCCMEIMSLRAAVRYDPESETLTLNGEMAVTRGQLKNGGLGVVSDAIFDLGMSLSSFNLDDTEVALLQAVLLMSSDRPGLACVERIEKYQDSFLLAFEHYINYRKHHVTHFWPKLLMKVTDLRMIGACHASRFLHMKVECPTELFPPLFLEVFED
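Fluorescence polarization of 20 nM Texas Red SRC2 peptide (20-aa NR interaction domain) bound to 0.6 uM human TRb ligand-binding domain, with 1 uM T3, after 5 hr at ambient temperature; inhibition seen as decreased polarization.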
WRN inhibitor = blocks human WRN helicase. Q14191. WRN helicase unwinding, fluorescent forked duplex, kinetic. Potency, µM (series often up to 114 µM), without a hit: at the highest dose activity change, negative = inhibition, usual class: inhibitors. hit rate 0.46% among 360,000. AID 651768; also: nearly all actives have a fitted effect of over 55% in size
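Screening of the MLSMR collection measured strand separation of a quenched forked DNA duplex (100 nM) by 20 nM WRN with 2 mM ATP, all final. Compounds were preincubated with enzyme 15 min at room temperature.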
Numbers without * were called inactive; i = inactive; ? = inconclusive; / = not tested or not shown; ! = not confirmed by another sample; [ ] = dose if it differs, or a comment. Unless noted, calls follow the shape of the dose curve; as a rule, active = well fitted curve in the direction sought with a large enough effect; inconclusive = small, poorly fitted or top-dose-only effect, or another doubt; inactive = no such curve, though single readings can be large; an effect the other way counts as inactive or inconclusive. Unless noted, % is scaled to controls: 0 for no effect and ±100 for the full control effect; potency is read from the fitted curve at half-maximal effect.

SMILES	BLM inh	RECQ1 helicase	TR SRC2 fluor cs	APEX1 inh	TRb SRC2 PPI	WRN inhibitor
Cc1ccc(C(=O)OCC(=O)c2ccc(CC(=O)N3CCOCC3)s2)c(C)c1	/	/	/	?	/	50µM*
CCCCCCCCn1c2c(c(=N)c3ccccc31)CCC2	-4%	-7%	0%	21%	2%	7%
CC1=CC2=C(OC1N(C)C)c1cccc3cccc(c13)C2=O (stereo unspecified)	-7%	-28%	21%	?	40µM*	-20%
COC(=O)c1ccc2c(c1)C(C)(C)C(/C=C/c1ccc(OC)c(OC)c1OC)=[N+]2C	-18%	?	?	-6%	?	50µM*
CN(CC(=O)Nc1c(Cl)cccc1Cl)C(=O)c1cccc(-n2cccc2)c1	/	/	/	4.2µM*	/	50µM*
Cc1ccc(NC(=O)CN2C(=O)c3cccnc3Oc3ccc(Cl)cc32)cc1	1%	/	18µM*[quencher]	/	-15%	/
O=C1c2ccccc2-c2onc3c(N4CCN(CCO)CC4)cc(N4CCN(C(=O)c5ccco5)CC4)c1c23	-20%	/	/	3%	/	151%
COc1ccc(C2=CC3=C(Br)C(=O)C(C)(OC(=O)C4CCCC4)C(=O)C3=CO2)cc1 (stereo unspecified)	-4%	3%	?	-1%	?	?
COc1ccccc1-c1ccc(SCC(=O)NC2CCCC2)nn1	/	/	/	3%	/	-2%
CC(C)(C)n1ncc2c(=O)n(Cc3ccc(Cl)c(C(F)(F)F)c3)cnc21	/	/	/	-4%	/	/
O=C(Cc1ccc(-n2cccc2)cc1)NC1CCCCC1	-4%	-1%	-5%	7%	7%	-19%
CCNC(=O)C1CCCN(C(=O)c2ccc3c(c2)OCO3)CC1 (stereo unspecified)	/	/	/	/	/	1%
O=C1C=C(c2ccc3cc[nH]c3c2)C[C@@H](c2ccc3c(c2)OCO3)C1	/	/	/	12µM*	/	?
CCN(C(=O)COC(=O)CCc1ccc(OC)cc1)c1c(N)n(Cc2ccccc2)c(=O)[nH]c1=O	/	/	/	6%	/	5%
Cc1ccc(NC(=O)C(Cc2ccccc2)NS(=O)(=O)c2ccc3c(c2)CCC(=O)N3)cc1 (stereo unspecified)	-5%	/	?	/	-17%	/
COc1ccc(Nc2cc(C(=O)NCc3ccccc3OC)c3ccccc3n2)cc1	-1%	/	-2%	/	-12%	/
Cc1nc(SCC(=O)NCc2ccco2)c2c(C)c(C)sc2n1	0%	-4%	1%	0%	-5%	-21%
O=C(Cn1c(-c2cccs2)cc2ccccc21)N1CCN(c2ccccc2F)CC1	-9%	/	100µM*[quencher]	/	-27%	/
O=C1/C(=C\c2cc(Br)cc(Br)c2O)SC(=S)N1Cc1ccccc1	-29%	/	/	-27%	/	40µM*
CCCCc1c(C)nc2cc(-c3ccco3)[nH]n2c1=O	-3%	-8%	1%	?	-6%	-33%
CC(C)c1ccc(NC(=O)CCS(=O)(=O)c2ccc(Br)s2)cc1	-9%	/	28µM*[quencher]	/	?	/
Cc1ccccc1CN1CCC(CNc2ncnc3onc(-c4ccc(F)cc4)c23)CC1	-8%	/	0.071µM*[quencher]	/	-19%	/
O=C(c1c(O)cc(O)cc1O)C1c2c(cc(O)c3c2O[C@H](c2ccc(O)cc2)[C@@H](O)C3)OC1c1ccc(O)cc1 (stereo partly specified)	/	/	/	-9%	/	?
Cc1ccc(C)c(CSCc2nc3ccccc3[nH]2)c1	-7%	/	/	53%	/	-11%
CCOC(=O)CS(=O)(=O)c1nc(-c2ccccc2)cc(C(F)(F)F)n1	-4%	2%	0%	7%	-16%	56µM*
SMILES	BLM inh	RECQ1 helicase	TR SRC2 fluor cs	APEX1 inh	TRb SRC2 PPI	WRN inhibitor
COc1ccc(CCN2C(=O)C=CC2=O)cc1OC	/	/	/	/	/	32µM*
COc1ccc(/C=C2\SC(=O)N(CCc3nnc(N)s3)C2=O)cc1	-11%	1%	-2%	-3%	2%	-28%[57.1 µM]
COc1cc(-c2cnc3c(NC=O)cc(-c4ccc(N5CCN(C)CC5)cc4)cn23)cc(OC)c1OC	/	/	/	/	/	50µM*
COc1ccc(S(=O)(=O)Nc2cccc3ccc(O)cc23)cc1	/	/	/	/	/	-22%
CCN(CC)c1ccc(C=C2SC(=S)NC2=O)cc1	/	/	/	/	/	50µM*
CCOc1cccc(CNCCCSc2nnnn2C)c1	1%	/	?	/	-3%	/
CCCSc1nnc(NC(=O)CSc2sc3c(O)cc(=O)[nH]c3c2C#N)s1	22µM*	/	/	64%[12.4 µM]	/	10µM*
COc1ccc(N(CC(=O)NCc2ccco2)S(=O)(=O)c2ccc(C)cc2)cc1OC	-2%	/	/	-7%	/	5%
CC(Sc1ccc(Cl)cc1)C(=O)Nc1ccccc1-c1ccccc1 (stereo unspecified)	1%	1%	25µM*[quencher]	-3%	-12%[53 µM]	-6%
COCCn1c(C)cc(C(=O)COC(=O)c2cccc(O)c2)c1C	-2%	i	-1%	3%	-1%	-6%
CC(C)C[C@H]1CNC(=S)N1CC1CCN(CCCC2CCCCC2)CC1	/	/	/	/	/	5%
COc1ccc(N2CC(NC(=O)N3CCN(c4ccccc4)CC3)CC2=O)cc1 (stereo unspecified)	0%	-15%	-3%	0%	-3%	6%
CC(=O)Nc1ccc(SCC(=O)c2ccc(Br)s2)cc1	-13%	/	/	29%	/	-30%
O=C(CNC(=O)c1ccc(Br)o1)NCc1ccc(Cl)cc1Cl	-5%	/	/	13µM*	/	-26%
COC/C=C/C1=CC2=CC(=O)C(C)(OC(=O)c3cnc4ccccc4n3)C(=O)C2=CN1c1ccc(CO)cc1 (stereo unspecified)	13µM*!	-21%[11.5 µM]	-17%[11.2 µM]	11µM*!	1%[11.2 µM]	/
CC1(C)CC(=O)/C(=C(/O)CCCN2C(=O)c3ccccc3C2=O)C(=NC(C)(C)C)C1	0%	-5%	-1%	1%	3%	7%
NCCNCCN	-2%	5.6µM*	-6%	3.5µM*	-1%	/
COc1ccc(OC)c(N=c2ssnc2Cl)c1	-1%	-6%	0%	-4%	5%	56µM*
CCOc1ccc(/C(C)=N/NC(=O)Cn2nc([N+](=O)[O-])cc2C)cc1	-3%	i	-5%	?	5%	-25%
Cc1cccn2c(=O)c(/C=C(\C#N)C(=O)NC3CCS(=O)(=O)C3)c(N3CCC(C(N)=O)CC3)nc12 (stereo unspecified)	1%	10%	0.0003µM*[quencher]	7%	-20%[53 µM]	-20%
CCCn1c(/C=C/c2ccco2)nc2ccccc21	-28%	-8%	3.5µM*[quencher]	6%	-19%[53 µM]	-15%[57.1 µM]
Cn1nnnc1SCCCNCc1cccc(OCc2ccc(F)cc2)c1	4%	/	0.89µM*[quencher]	/	-26%	/
O=C(O)CCC(=O)N1CCc2cc(S(=O)(=O)NCc3ccc(Cl)cc3)ccc21	2%	/	/	29%	/	3%

From PubChem BioAssay
